Rows were chosen to be rich in hits. Some 19% of all compounds tested hit in one or more screens of this group.
IL1B secr inh = inhibitors of inflammasome signaling (IL-1 beta secretion) | AID 743279 | THP-1 LPS/ATP IL-1B secretion, AlphaLISA, 16 h; stronger effect = lower value | 360,000 compounds, 4.7% hits | activity change, % at 57.5 µM; in the data active = activity change below about -50%; inconclusive = mostly about -30% to -49%
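Secreted IL-1B measured by AlphaLISA bead assay after 16 h compound exposure of THP-1 cells; compounds (final up to 57.5 uM) added 1 h before LPS (250 ng/mL) and ATP (1.25 mM) stimulation; lower signal means less secretion.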
HT1080 IDH1KD tx = toxicity to HT-1080 IDH1 knockdown cells (counter line) | HT-1080 IDH1 knockdown viability, ATP luminescence, 48 h | Potency, µM (top dose mostly 46.1 µM), for inactives: at the top dose activity, negative = toxicity, hits mostly cytotoxic | 360,000 compounds, 2% hits | AID 686971;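 note: potency is the fitted concentration of half-maximal effect; 0% = DMSO wells and -100% = cell-free medium wells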
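Cytotoxicity counter-line: IDH1KD HT-1080, 48 h, CellTiter-Glo. Curves classed by r2, magnitude and activity.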
TDP1 cell noCPT = qHTS for Inhibitors of human tyrosyl-DNA phosphodiesterase 1 (TDP1): qHTS in cells in absence of CPT; DT40 Tdp1-/- hTDP1 cells, no CPT, ATP luminescence, 48 h; Potency, µM (top dose mostly 46.2 µM), inactives show at the top dose activity change, negative = growth inhibition, usual class: inhibitors; 420,000 compounds, 15% hits; AID 686978, 2013; note: potency is the fitted concentration of half-maximal effect; nearly all actives have a fitted effect of over 55% in size
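Camptothecin absent (DMSO only). Human TDP1-complemented DT40 knockout cells, 400 cells/well, 37 °C for minimum 48 hr; ATP measured via CellTiter-Glo, 30 min dark incubation, luminescence.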
DT40 TDP1 CPT = growth inhibition of DT40 Tdp1-/-;hTDP1 cells with camptothecin (screen for TDP1 inhibitors). chicken DT40 Tdp1-/-;hTDP1 cells + 20 nM CPT, ATP luminescence, 48 h. Potency, µM (titrated, usually from 46.2 µM), without a hit: at the top dose activity change, negative = growth inhibition, actives largely listed as inhibitors. 420,000 compounds, 12% hits; note: potency is the fitted concentration of half-maximal effect; nearly all actives have a fitted effect of over 55% in size
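Chicken DT40 Tdp1-/- cells complemented with human TDP1, 400 cells/well, exposed to compounds plus 20 nM camptothecin for at least 48 h at 37 C; viability read as ATP content by CellTiter-Glo luminescence.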
HT1080NT lethal = kills 2HG-producing HT-1080-NT fibrosarcoma cells; HT-1080-NT fibrosarcoma viability, CellTiter-Glo ATP luminescence, 48 h; Potency, µM (top dose mostly 46.1 µM), for the others: at the highest dose activity, negative = less viability, most hits filed as cytotoxic; 360,000 compounds, 1.6% hits;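 note: NT is the 2HG producing partner of a matched IDH1 knockdown line; potency is the fitted concentration of half-maximal effect; 0% = DMSO-treated cells and -100% = media-only wells without cells; nearly all actives have a fitted effect of over 55% in size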
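Viability by CellTiter-Glo luminescence after 48 h compound exposure at 37C of HT-1080-NT cells (750/well, RPMI, 5% FBS). % activity scaled between DMSO wells and medium-only wells, then curve-fitted and categorized by curve class.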
* hit, by the source's call; ? = inconclusive; nt = no result given. Unless noted, calls come from the whole dose curve; as a rule, active = well fitted curve in the direction sought with a large enough effect; inconclusive = small, poorly fitted or top-dose-only effect, or another doubt; inactive = no such curve, though single readings can be large; an effect the other way counts as inactive or inconclusive. Unless noted, % is set by controls: 0 for no effect and ±100 for the full control effect.

SMILES	IL1B secr inh	HT1080 IDH1KD tx	TDP1 cell noCPT	DT40 TDP1 CPT	HT1080NT lethal
Cc1ccccc1NC(=S)NCCO	6.5	12.9%	15.1%	4.0%	5.2%
CCn1c(NCc2ccc(N(C)C)cc2)nc2ccccc21	-7.4	12.3%	?	-22.7%	-0.2%
CC(C)C(=O)N1CCN(c2nc(-c3ccc(Cl)cc3)cs2)CC1	-23.6	?	13µM*	23.1µM*	-1.7%
Cc1cc2c(cc1S(=O)(=O)CCC(=O)NCCc1ccccc1)OCC(=O)N2	5.2	3.4%	-1.9%	-11.8%	23.1%
Cc1cc(-c2ccc(N3CCOCC3)cc2)nc2ccccc12	-13.2	6.5%	23.1µM*	20.6µM*	3.5%
COCCN1CCn2c(nc3cc(NC(=O)c4ccc(OC)cc4)ccc32)C1	-6.6	23.1%	20.6µM*	20.6µM*	28.4%
CCN(CC)C(=O)[C@H]1CC(CC(=O)NCc2cccc(C(F)(F)F)c2)C(=O)N2CCc3c([nH]c4ccccc34)[C@]12C (some centres not stated)	?	-11.9%	20.6µM*	14.6µM*	-4.3%
CCCCCCN1C[C@H](n2cc(-c3ccc(F)cc3)nn2)[C@@H](O)C[C@@H]1c1ccc(C)cc1	15.4	1.4%	13µM*	13µM*	-6.4%
O=C(c1ccc(CS(=O)Cc2ccc(Cl)cc2)o1)N1CCN(C2CCCCC2)CC1 (configuration not stated)	-28.2	-10.6%	?	-7.0%	-8.5%
Cc1cc(C)c2nc(NC(=O)[C@@H](NC(=O)c3cccc(S(=O)(=O)N4CCOCC4)c3)C(C)C)sc2c1	-8.4	-21.0%	?	16.4µM*	-9.7%
COC(=O)C1CCN(c2ccc(Cl)nn2)CC1	-16.2	10.2%	2.8%	4.6%	?
CN(C(=O)Cn1cc(S(=O)(=O)N2CCN(c3ccccc3F)CC2)c2ccccc2c1=O)c1ccc(Cl)cc1	nt	nt	-29.8%	-27.9%	nt
COc1ccc(NC(=O)c2cccc(S(=O)(=O)N3CCN(C)CC3)c2)c(OC)c1	13.1	15.1%	-18.8%	-20.9%	7.0%
O=C1/C(=C\c2ccc(-c3ccccc3[N+](=O)[O-])o2)C(c2ccccc2)=NN1c1ccccc1	-8.1	1.4%	-15.7%	-9.5%	-7.4%
CCN1C(=O)/C(=C\N2CCN(C)CC2)SC1=S	2.1	23.5%	-16.3%	-29.8%	13.7%
COc1ccc(COC(=O)c2ccc(S(=O)(=O)N3CCC(C)CC3)cc2)cc1	6.4	2.8%	-14.5%	-2.4%	2.7%
Cc1ccc(C)c(NC(=S)NCCSc2ccc(Cl)cc2)c1	?	0.9%	16.4µM*	20.6µM*	?
O=C(NNC(=S)Nc1ccc(F)c(Cl)c1)c1ccccc1Br	-61.7*	?	?	?	?
CN1CCN(c2ccc(NC(=S)NC(=O)/C=C/c3ccco3)cc2)CC1	-95.6*	?	20.6µM*	?	?
Clc1ccccc1-c1nnc2sc(CCc3ccccc3)nn12	0.0	2.1%	?	?	4.6%
Cc1ccccc1OCC(=O)Nc1ccccc1N1CCC(C)CC1	-16.4	2.7%	-22.4%	-1.0%	-5.1%
O=C(Nc1nccs1)c1ncc(Cl)c(Cl)c1Cl	-55.7*	-25.5%	14.6µM*	20.6µM*	?
OC(COc1cccc2ccccc12)CN1CCN(c2ccc(Cl)cc2)CC1 (configuration not stated)	-13.6	-10.0%	23.1µM*	?	-20.0%
Cc1ccc(CCN2C(=O)CCC2(C)C(=O)NCc2cccnc2)cc1 (configuration not stated)	-1.5	4.5%	-3.7%	-5.9%	13.5%
C[C@]12c3[nH]c4cc(-c5ccco5)ccc4c3CCN1C(=O)[C@@H](CC(=O)NCCC1=CCCCC1)C[C@@H]2C(=O)N1CCOCC1	0.0	-22.8%	20.6µM*	16.4µM*	-17.1%
SMILES	IL1B secr inh	HT1080 IDH1KD tx	TDP1 cell noCPT	DT40 TDP1 CPT	HT1080NT lethal
O=C(NCCc1ccc(Cl)cc1)c1ccc(CS(=O)(=O)c2ccc(Cl)cc2)o1	nt	nt	?	16.4µM*	nt
O=C(c1ccc(F)cc1)c1cn(Cc2ccccc2F)c2cc3c(cc2c1=O)OCCO3	nt	nt	20.6µM*	?	nt
COc1ccc(/C=C/c2nc(C#N)c(NC3CCCCC3)o2)cc1OC	nt	nt	20.6µM*	20.6µM*	nt
COc1cc(Cn2c(=O)sc3ccccc32)ccc1OC(C)C	nt	nt	20.6µM*	?	nt
Cc1ccc2nc(N3CCN(c4ccccc4)CC3)c3nnnn3c2c1	nt	nt	-18.2%	-22.3%	nt
CCc1ccccc1Nc1cc(C(=O)NC2CCC(C)CC2)c2ccccc2n1 (configuration not stated)	nt	nt	?	11.6µM*	nt
CSc1ccc(CCNC(=O)c2ccc(CS(=O)(=O)c3ccc(Br)cc3)o2)cc1	nt	nt	20.6µM*	23.1µM*	nt
COc1cccc(-c2n[nH]nc2C2=CC(=O)C[C@H](c3ccc(F)cc3)C2)c1	?	-14.5%	?	?	-6.4%
Cc1ccc(N(C(=O)c2ccco2)C(C(=O)NC2CCCC2)c2cccnc2)cc1 (configuration not stated)	19.1	-4.4%	-29.7%	-17.0%	10.2%
C=CCN(c1ccccc1OC)S(=O)(=O)c1cccc(C(=O)NC2=NCCS2)c1	-10.9	1.7%	23.1µM*	?	1.5%
COc1ccc(C)cc1NC(=O)C(Cc1ccccc1)NS(=O)(=O)c1cccs1 (configuration not stated)	nt	nt	?	18.4µM*	nt
Cc1ccc2nc(-c3ccc(Cl)c(NC(=O)COc4cccc(C)c4C)c3)oc2c1	nt	nt	-2.3%	-4.2%	nt
CC(C)c1ccc(OCC(=O)NNC(=S)NC(=O)c2ccco2)c(Br)c1	117.4	-9.8%	?	?	-10.9%
Cc1ccc(S(=O)(=O)NCC(=O)N(CC(=O)NCC2CCCO2)Cc2ccc(Cl)cc2)cc1 (configuration not stated)	3.7	3.6%	-24.1%	5.5%	-5.7%
COc1ccc(C(=O)Nc2ccc3c(c2)CCCN3S(=O)(=O)c2ccc(C)cc2)c(OC)c1	nt	nt	5.17µM*	5.8µM*	nt
Fc1ccc(CN(Cc2ccccc2)C(c2cccs2)c2nnnn2C2CCCCC2)cc1 (configuration not stated)	-27.8	-17.6%	16.4µM*	?	-4.5%
Cc1onc(-c2ccccc2Cl)c1C(=O)Oc1cc(F)cc(F)c1	nt	nt	-8.9%	-16.2%	nt
COC(=O)Nc1ccc(S(=O)(=O)NNC(=O)c2c(O)c3ccccc3n(C)c2=O)cc1	61.7	-0.3%	-10.5%	?	-1.9%
CSCCNC(=O)C1(C)CCN1C(=O)c1sccc1C (configuration not stated)	12.0	22.0%	1.6%	-4.6%	1.9%
CON=C1C=C(C)C(=O)C(C)=C1C	0.0	13.5%	9.8%	12.6%	8.6%

Assay outcomes as filed in PubChem BioAssay.
